Screening results deposited in PubChem BioAssay by National Center for Advancing Translational Sciences (NCATS).
12-LOX inh – ALOX12 (human) lipoxygenase inhibition; purified 12hLO, xylenol orange hydroperoxide absorbance; 1.1% of 580,000 active; AID 1671190; Potency, µM (doses to about 108 µM), inactives show at the top dose activity change, negative = inhibition, usual class: inhibitors; P18054; active = well fitted curve in the direction sought with a large enough effect; inconclusive = small, poorly fitted or top-dose-only effect, or another doubt; inactive = no such curve, though single readings can be large; an effect the other way counts as inactive or inconclusive; note: % is set by controls: 0 for no effect and ±100 for the full control effect
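Purified human 12hLO (150 nM final) in 25 mM Hepes, 0.01% Triton X-100, pH 7.0 was preincubated 15 min at room temperature with compound. Then 40 uM arachidonic acid was added, 30 min. Hydroperoxide was read by Fe-XO absorbance ratio 573/405 nm.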
ClpP mod – qHTS Assay for Activators of ClpP. ATP-dependent Clp protease proteolytic subunit (Bacillus subtilis (strain 168)), P80244. 1.9% of 340,000 active. AID 651965, 2013. purified B. subtilis ClpP, FRET peptide cleavage, 20 min. Potency, µM (top dose mostly 57.5 µM), inactives show at the highest dose activity change, negative = active; active = well fitted falling curve with a large enough effect; inconclusive = small, poorly fitted or top-dose-only effect; inactive = no such curve, though single readings can be large or run the other way; note: the source files actives as falling curves though it sought activators and does not explain the sign; nearly all actives have a fitted effect of over 65% in size
Target sequence (P80244 whole entry, looked up): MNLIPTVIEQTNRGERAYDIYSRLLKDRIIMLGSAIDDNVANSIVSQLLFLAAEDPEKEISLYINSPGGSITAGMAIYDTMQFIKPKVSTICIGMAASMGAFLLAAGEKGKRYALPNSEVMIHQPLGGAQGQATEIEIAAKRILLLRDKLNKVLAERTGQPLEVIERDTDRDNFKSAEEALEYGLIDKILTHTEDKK
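ClpP 10 microg/mL final, pH 8 Tris/KCl buffer with BSA, glycerol, Tween-20; compound pinned in; FRET-FV substrate; RT 20 min; Ex320/Em430; ΔFRET vs ADEP 5.8 microM, DMSO, no enzyme.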
PTAP TSG101 blk – blocks PTAP/TSG101 interaction to inhibit HIV-1 budding; Q99816; Fluorescence polarization, FITC-PTAP peptide / Tsg101 binding; Potency, µM (highest dose often 115 µM), for inactives: top-dose activity change, negative = inhibition, hits mostly inhibitors; 340,000 tested, under 10 active; AID 493005; active = well fitted inhibition curve with a large enough effect in the main read-out, with a control signal flat, not every such curve was filed as active; inconclusive = small, poorly fitted or top-dose-only effect, or effect the other way, or a change in a side signal; inactive = no such curve, though single readings can be large or run the other way; note: % of control where 0% means no effect
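Fluorescence polarization binding of Tsg101 binding domain (10 uM final) to FITC-labeled PTAP peptide (50 nM final) in HEPES pH 7.5 buffer with NaCl, Tween 20, EDTA, TCEP. Compounds added before peptide; binding 20 min at RT.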
Rango release inh – prevents RanGTP from dissociating the Rango-importin beta complex; O95149+P62826; Biochemical FRET Rango-importin beta, RanGTP-induced dissociation; AID 540253; Potency, µM (top dose mostly 46.1 µM), for the others: at the top dose activity change, negative = inhibition; 0.071% of 340,000 active; note: % of control where 0% means no effect; nearly all actives have a fitted effect of over 45% in size
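Compounds sat 5 min at room temperature with 0.1 uM Rango biosensor plus 0.25 uM importin beta, then FRET pre-read. RanGTP-RCC1 (0.6 uM Ran, 2mM GTP, 0.2 uM RCC1) added for 45 min, and the CFP/YFP post-read measured blocked complex dissociation.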
TDP1 block – TDP1 (human) enzyme inhibition. Potency, µM (doses to about 130 µM), without a hit: at the top dose activity change, negative = inhibition, usual class: inhibitors. recombinant TDP1, AlphaScreen DNA substrate cleavage. Q9NUW8. 0.28% of 350,000 active; active = well fitted curve in the direction sought with a large enough effect; inconclusive = small, poorly fitted or top-dose-only effect, or another doubt; inactive = no such curve, though single readings can be large; an effect the other way counts as inactive or inconclusive; note: % is set by controls: 0 for no effect and ±100 for the full control effect; nearly all actives have a fitted effect of over 40% in size
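Tdp1 1 nM final; 15 min RT w/ cpd; substrate 15 nM, 5 min; beads 10 ug/ml, 10 min; AlphaScreen read. Neg ctrl: no enzyme.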
Rango complex inh – prevents formation of the Rango-importin beta complex | Q14974 | Potency, µM (titrated, usually from 92.2 µM), inactives show at the highest dose inhibition of complex formation | AID 540263 | Rango CFP/YFP FRET sensor + importin beta, 45 min | 0.031% of 340,000 active;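 note: 0% = DMSO wells and 100% = buffer wells lacking importin beta; nearly all actives have a fitted effect of over 15% in size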
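FRET biosensor Rango (snurportin 1 IBB between N-terminal EYFP and C-terminal Cerulean), 50 nM in PBS/1 mM DTT/0.02% Tween-20/0.1% BSA, preincubated 5 min RT with compound; 0.125 microM importin beta added, 45 min RT, CFP/YFP FRET ratio read.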
* marks the source's active call; other numbers are inactive results; [ ] = remark or other dose. A selection: hits, their analogues and other compounds. The true share with any hit is near 2.4%. Unless noted, calls come from the whole dose curve. Potency is the fitted concentration of half-maximal effect.

`COCCN1Cc2nc(OCc3ccc(F)cc3)ccc2OCC1=O` gave 12-LOX inh -11%[176 µM].
Screening O=c1n(-c2ccc(C(F)(F)F)cc2)nc2n1CCN(Cc1cccc3ccccc13)C2 returned 12-LOX inh 40%.
`O=C(Nc1oc2ccccc2c(=O)c1-c1ccc2c(c1)OCO2)c1ccccc1` gave 12-LOX inh 9%.
Screening FC(F)(F)c1cccc(-n2cccc2/C=N/n2cnnc2)c1 returned 12-LOX inh 14µM*, ClpP mod 0%, PTAP TSG101 blk -6%, Rango release inh 4%, TDP1 block 4% and Rango complex inh -1%.
For Cc1ccc(-n2c(-c3ccc(Cl)cc3)n[nH]c2=S)c(C)c1 the results were 12-LOX inh inconclusive, ClpP mod -19%, PTAP TSG101 blk -16%, Rango release inh -10% and Rango complex inh -3%.
CCOc1ccc(C2C(C#N)=C(N)Oc3cc(O)ccc32)cc1OCC (configuration not stated) was read as 12-LOX inh -25%, ClpP mod 0%, PTAP TSG101 blk -5%, Rango release inh inconclusive and Rango complex inh inconclusive.
For CCN(CC)Cc1c(O)ccc2c(=O)c(Oc3ccccc3OC)coc12 the results were 12-LOX inh 5%, ClpP mod 18µM*, PTAP TSG101 blk -6%, Rango release inh 8%, TDP1 block 2% and Rango complex inh -1%.
For Cc1noc(C)c1-c1cc(Nc2ccc(F)cc2)ncn1 the results were 12-LOX inh inconclusive and TDP1 block 7%[56.1 µM].
`O=C(Nc1ccc2c(c1)OCCO2)N1CCCC(c2nc(C3CCOCC3)no2)C1` (configuration not stated) gave 12-LOX inh 83%.
COc1ccc(C(=O)NC(=S)Nc2ccc(Cl)c(C(=O)O)c2)cc1 was read as 12-LOX inh 7.1µM*, PTAP TSG101 blk -2%, Rango release inh 0%, TDP1 block -3% and Rango complex inh 0%.
`C#CCOc1c(Br)cc(/C=C2/C(=O)ON=C2C)cc1OC` gave 12-LOX inh 5µM*, PTAP TSG101 blk -2%, Rango release inh 6% and Rango complex inh 0%.
Screening Cc1ccc(-c2cc(C(=O)Nc3nnc(C)s3)c3ccccc3n2)cc1 returned 12-LOX inh -34%.
O=C(/C=C/c1ccc(O)c(O)c1)c1ccc(O)cc1O was read as 12-LOX inh 8.9µM* and TDP1 block 11%.
Screening COc1ccc(-c2csc(NC(=O)CC(NC(C)=O)c3ccccc3)n2)cc1OC (configuration not stated) returned 12-LOX inh -1%, ClpP mod -2%, PTAP TSG101 blk -3%, Rango release inh -3%, TDP1 block 79µM* and Rango complex inh 0%.
Screening CC(=O)Nc1ccc2sn(-c3ccccc3)c(=O)c2c1 returned 12-LOX inh 1.1µM* and ClpP mod -2%.
Screening CC(C)c1nc(NCCO)c(C#N)c2c1CCCC2 returned 12-LOX inh -3%, PTAP TSG101 blk -6%, Rango release inh 8%, TDP1 block 0% and Rango complex inh 0%.
CCc1c(C)n2nc(C)cc2[nH]c1=O was read as 12-LOX inh -23%, ClpP mod 13µM*, PTAP TSG101 blk 0%, Rango release inh 31%, TDP1 block 1% and Rango complex inh -1%.
